# Reference: the OligoGym collection
# Target: RNF122
# Test: pooled miR-30 sensor sort-seq; sequence = guide strand
# Settings: shRNA
row,Sequence,sensor-assay potency score (higher = more potent)
1,TATAATTGTAACTTCTTGGCAT,0.823
2,ATATCCGTATCGCTCACTCTGT,-0.868
3,ATCCGTATCGCTCACTCTGTGC,-0.963
4,TTTGCTGATAAAATAGCAGCAG,-0.0269

# Target: RNF125
# Test: as above
# Settings: shRNA
row,Sequence,sensor-assay potency score (higher = more potent)
1,TACTTATCTATGTACTTCTGAC,-0.698
2,TATCTATGTACTTCTGACAAGT,-0.831
3,TTGTTGTTCTTTAGACTGGTAG,-0.623
4,TTGTTCTTTAGACTGGTAGCAA,-0.126
5,TTCTTGTAGTGGTCCATACTTA,-0.891
6,TGTACTTCTGACAAGTCCGAAT,-0.85
7,TAGTGGTCCATACTTATCTATG,-1.8
8,TTATCTATGTACTTCTGACAAG,-1.25
9,TTATACTCTGATTTCATTCTTT,0.204
10,TAGACTGGTAGCAATACAGGAA,-0.258
11,ATGTACTTCTGACAAGTCCGAA,-1.03
12,ATACTTATCTATGTACTTCTGA,0.546

# Target: RNF14
# Test: as above
# Settings: shRNA
row,Sequence,sensor-assay potency score (higher = more potent)
1,TTCTTCTCTAGCCACTCCTTAC,-0.95
2,ATGTCATCTTGTTACATCCGTC,-0.926
3,TATCTTGAAATTCTGTGGCAAA,-1.02
4,TTTATTAGCCTCATCCGCTTGC,0.884
5,TATCGTCGTCAACATCCACAGC,-0.981
6,TTTCTGAGAACCAATCTTGAGC,-0.733
7,AATATCGTCGTCAACATCCACA,-1.06
8,TCTAAATTCATCTCCATCGTAA,0.0572
9,TTACTTTGTGTACTTGACGGAA,-0.835
10,TCATCTTGTTACATCCGTCTAA,0.00357
11,TAAAACATGGTGAACCAGGGTC,0.147
12,TTTGAGTTCTTCTCTAGCCACT,-1.03

# Target: RNF157
# Test: as above
# Settings: shRNA
row,Sequence,sensor-assay potency score (higher = more potent)
1,TAAGGAAACACAACTGGTCTGT,0.685
2,TTCAATTCCATAGATCTCCTGA,0.823
3,TTGAGTTTGAGTCCCTGACTGC,-0.461
4,TTGAGTCCCTGACTGCTGCTGT,0.522
5,TTGTCTTTGGGAATGTAGCTGG,0.177
6,TACCATTCTGGAACTCTTCCGT,0.188
7,TTGTACTGCACAGTCTCCGACT,-0.593
8,TACTTGTTTCTGTTTGAGGGGC,0.142
9,TTTCGGATATTGACCAGGCTTC,-1.09
10,TTCCTCAGCACATTTGACGAGC,-0.263
11,TTCCTCTTCATGCAGCACGGAA,-1.64
12,TTGAGTCAAACTTCTCTCCTCC,0.532
